Screening results: PubChem, National Center for Advancing Translational Sciences (NCATS)
BLM helicase inh = qHTS Assay for Inhibitors of Bloom's syndrome helicase (BLM). RecQ-like DNA helicase BLM (Homo sapiens), P54132. recombinant BLM DNA unwinding, fluorescence dequenching. Potency, µM (series often up to 56.1 µM), actives largely listed as inhibitors. 0.2% of 350,000 active. AID 2528, 2010; also: nearly all actives have a fitted effect of over 35% in size
PGK inhibitor = qHTS Assay to Find Inhibitors of Phosphoglycerate Kinase | Potency, µM (highest dose often 57.5 µM), hits mostly inhibitors | PGK/GAPDH coupled, Kinase-Glo luminescence, 60 min | Phosphoglycerate kinase, glycosomal (Trypanosoma brucei brucei), P07378 | 0.043% of 380,000 active; also: nearly all actives have a fitted effect of over 60% in size
Target sequence (P07378 whole entry, looked up): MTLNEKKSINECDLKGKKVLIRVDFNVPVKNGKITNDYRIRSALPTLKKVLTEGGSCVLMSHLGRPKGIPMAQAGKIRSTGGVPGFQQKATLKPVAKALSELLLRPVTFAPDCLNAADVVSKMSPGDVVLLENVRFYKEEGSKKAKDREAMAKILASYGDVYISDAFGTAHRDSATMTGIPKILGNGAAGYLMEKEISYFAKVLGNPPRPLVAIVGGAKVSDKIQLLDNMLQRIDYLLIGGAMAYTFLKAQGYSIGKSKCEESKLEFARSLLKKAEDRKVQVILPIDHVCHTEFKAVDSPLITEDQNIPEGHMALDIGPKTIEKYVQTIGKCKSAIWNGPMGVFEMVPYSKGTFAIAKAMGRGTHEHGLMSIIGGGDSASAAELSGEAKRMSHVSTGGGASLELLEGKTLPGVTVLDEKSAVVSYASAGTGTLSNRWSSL
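Recombinant glycosomal PGK reaction used 1,3-bisphosphoglycerate generated in-well by GAPDH (100nM final) in 100mM TEA pH 7.6, 5mM MgCl2, 0.01% Tween-20. After 60 minutes at room temperature, ATP was read by Kinase-Glo Plus luminescence end-point.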
GLS inh = qHTS for Inhibitors of Glutaminase (GLS). AID 624170, 2012. Potency, µM (highest dose often 45.5 µM), actives largely listed as inhibitors. GLS enzymatic activity, qHTS titration. 0.21% of 410,000 active
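Enzyme dispensed in phosphate buffer (45 mM, pH 8.2, 0.02% Tween-20), compounds pinned in, then 1 mM L-glutamine solution and the glutamate oxidase–HRP–Amplex Red mix added; fluorescence read immediately and again after 30 min at room temperature.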
APE1 inh = qHTS Assay for Inhibitors of the Human Apurinic/apyrimidinic Endonuclease 1 (APE1). DNA repair nuclease/redox regulator APEX1 (Homo sapiens), P27695. recombinant APE1, TAMRA/BHQ-2 abasic DNA cleavage fluorescence. Potency, µM (titrated, usually from 65.8 µM), most hits filed as inhibitors. 0.35% of 350,000 active. AID 2517, 2012; also: nearly all actives have a fitted effect of over 55% in size
Target sequence (P27695 whole entry, looked up): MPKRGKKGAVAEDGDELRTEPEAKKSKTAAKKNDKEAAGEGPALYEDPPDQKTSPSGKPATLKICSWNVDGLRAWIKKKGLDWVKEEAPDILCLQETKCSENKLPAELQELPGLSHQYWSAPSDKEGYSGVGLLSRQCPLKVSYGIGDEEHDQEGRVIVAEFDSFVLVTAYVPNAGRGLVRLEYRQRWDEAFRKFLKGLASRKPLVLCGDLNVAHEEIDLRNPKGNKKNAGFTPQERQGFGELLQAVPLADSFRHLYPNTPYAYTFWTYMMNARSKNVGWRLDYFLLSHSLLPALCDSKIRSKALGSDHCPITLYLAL
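0.75 nM APE1 + cpd, 15 min RT; start w/ 50 nM TAMRA/BHQ-2 THF-abasic dsDNA; kinetic fluor 525/598 nm ×3 reads @60 s; Δ(read3−read1); normalized to DMSO and NSC13755 control wells.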
RECQ1 inh-1 = qHTS Assay for Inhibitors of RecQ-Like Dna Helicase 1 (RECQ1). RECQ1 DNA unwinding, red fluorescence kinetic read. AID 2549, 2010. 0.54% of 240,000 active. ATP-dependent DNA helicase Q1 (Homo sapiens), P46063. Potency, µM (top dose mostly 57.3 µM), hits mostly inhibitors; also: nearly all actives have a fitted effect of over 30% in size
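RECQ1T1 50 nM; forked duplex (20 bp + 30-nt ss tails) 200 nM, ATP 2 mM final; pH 8.0, 2 mM MgCl2, 2.5 ug/ml poly(dI-dC); 15 min compound preincubation; discontinuous kinetic read over 2 h at RT.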
TDP1 block = qHTS Assay for Inhibitors of Tyrosyl-DNA Phosphodiesterase (TDP1); Tyrosyl-DNA phosphodiesterase 1 (Homo sapiens), Q9NUW8; recombinant TDP1, AlphaScreen DNA substrate cleavage; Potency, µM (highest dose often 130 µM), actives largely listed as inhibitors; 0.28% of 350,000 active; also: nearly all actives have a fitted effect of over 40% in size
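Steps: enzyme plus compound, 15 min RT; add biotin/phosphotyrosine-FITC oligonucleotide (15 nM final), react 5 min; add donor/acceptor beads (10 ug/ml final), 10 min; read AlphaScreen. Tdp1 at 1 nM final.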
RECQ1 inh conf = Confirmation qHTS Assay for Inhibitors of RecQ-Like Dna Helicase 1 (RECQ1) | shares compounds with RECQ1 inh-1 | RECQ1 helicase DNA unwinding, fluorescence | Potency, µM (titrated, usually from 229 µM), usual class: inhibitors | 28% of 610 active | AID 2708, 2010; also: nearly all actives have a fitted effect of over 45% in size
RECQ1 ADP FP = Counterscreen for RECQ1 Inhibitors: ADP Fluorescence Polarization Displacement Assay. shares compounds with RECQ1 inh-1. ADP fluorescence polarization displacement counterscreen. Potency, µM (doses to about 228 µM), actives largely listed as inhibitors. 27% of 530 active; also: nearly all actives have a fitted effect of over 45% in size
RECQ1 inh-2 = Confirmation qHTS Assay for Inhibitors of RecQ-Like Dna Helicase 1 (RECQ1) - Round 2 Cherry Picks; AID 504841, 2011; Potency, µM (series often up to 119 µM), actives largely listed as inhibitors; shares compounds with RECQ1 inh-1; 15% of 1,100 active; recombinant RECQ1 DNA unwinding, red fluorescence; also: nearly all actives have a fitted effect of over 50% in size
Numbers stand for hits; i = inactive; ? = inconclusive; nt = not tested or not shown; [ ] = another dose, or the depositor's remark. The list is not random: actives were taken first. Their share in the collection is about 0.85%. Calls follow the shape of the dose curve; as a rule, active = well fitted curve in the direction sought with a large enough effect; inconclusive = small, poorly fitted or top-dose-only effect, or another doubt; inactive = no such curve, though single readings can be large; an effect the other way counts as inactive or inconclusive.

SMILES	BLM helicase inh	PGK inhibitor	GLS inh	APE1 inh	RECQ1 inh-1	TDP1 block	RECQ1 inh conf	RECQ1 inh-2	others
Cc1ccc(NC(=O)N/C=C/c2ccco2)cc1	i	i	i	?	?	i	nt	?
O=C(O)CCC(=O)N1N=C(c2ccco2)CC1c1ccco1 (configuration not stated)	i	i	i	i	nt	nt	nt	nt
COc1cc(/C=C2\SC(N)=NC2=O)ccc1OCC(=O)Nc1ccc(C)cc1	i	i	i	i	?	i	nt	?
Cc1nc2ccc(NC(=S)N3CCCC3)cc2nc1C	i	i	i	i	i	i	nt	nt
NC(=O)c1sc2nc(-c3ccco3)ccc2c1N	i	i	i	?	11.2µM	?	nt	i
CCc1nnc(NS(=O)(=O)c2ccc(N/C=C\C(=O)c3cccc4ccccc34)cc2)s1	i	i	i	i	?	i	nt	?
COc1ccc(Nc2ccccc2N)cc1	i	i	10µM	i	22µM	i	nt	45µM
Cc1cc(C)c2c(c1)C1C=CCC1C(C(=O)O)N2 (configuration not stated)	nt	nt	nt	nt	nt	i	nt	nt
Cc1noc(NS(=O)(=O)c2ccc(N/C=C\C(=O)c3ccc(Br)cc3)cc2)c1C	i	i	i	i	?	i	nt	i
CC(C)(C)n1ncc2c(=O)n(Cc3ccc([S+](=O)([O-])N4CCOCC4)cc3)cnc21	nt	nt	nt	i	nt	nt	nt	nt
Cc1ccc(C2=NN=C(NC(=O)CSc3nnc4c5ccccc5n(C)c4n3)SC2)cc1	i	i	i	i	11.2µM	i	i	nt
O=C(COC(=O)c1ccc(S(=O)(=O)N2CCc3ccccc3C2)cc1)NC1CCS(=O)(=O)C1 (configuration not stated)	i	i	i	i	?	i	nt	?
O=S1(=O)N=C(OCc2ccccc2)c2ccccc21	nt	nt	nt	nt	nt	i	nt	nt
CCOc1cc(NC(=O)c2cnccn2)c(OCC)cc1NC(=O)c1cccc(F)c1	i	nt	nt	i	i	i	i	nt	RECQ1 ADP FP=?
Cc1ccc(CSC2=Nc3sccc3C3=NC(=O)CN23)cc1	i	i	nt	i	32µM	i	nt	i
COc1cc(NC(=O)c2cccs2)c(C(=O)OCC(=O)NCc2ccco2)cc1OC	?	i	i	?	8.9µM	nt	28µM	?	RECQ1 ADP FP=?
Cc1cc2ccccc2n1CCNC(=O)c1ccc(S(=O)(=O)N2CCCCC2)cc1	i	i	i	?	28.2µM	i	nt	79.4µM
CN1/C(=C\C(=O)COC(=O)Cn2nnc(-c3ccccc3)n2)C(C)(C)c2ccccc21	i	i	i	i	?	i	nt	45µM
CC(=O)Nc1ccc(S(=O)(=O)NCc2ccc3c(c2)cc(C)n3C)cc1	i	i	i	i	31.6µM	i	nt	50.1µM
Cc1ccc(Cl)cc1NS(=O)(=O)c1cc2c(cc1F)NC(=O)CC2	nt	nt	nt	nt	nt	i	nt	nt
O=[N+]([O-])c1ccc(Nc2nc(Cl)nc(NCCO)n2)cc1	i	i	i	i	i	i	nt	nt
Cc1ccc(-c2csc(NC(=O)C3=NN(c4ccccc4)C(=O)CC3)n2)cc1	i	i	i	i	?	i	nt	i
O=C(O)c1ccc(N/N=C/c2ccc(-c3ccc(Cl)cc3Cl)o2)cc1	i	i	i	i	i	i	nt	nt
COc1ccc(C2=Nn3c(nnc3-c3ccc(OC)c(OC)c3)SC2)cc1	i	nt	nt	i	i	i	nt	nt
COC(=O)Cn1c(=NC(=O)c2ccc(S(=O)(=O)N3CCc4ccccc4C3)cc2)sc2cc(OC)ccc21	i	i	i	i	i	i	i	nt	RECQ1 ADP FP=i
SMILES	BLM helicase inh	PGK inhibitor	GLS inh	APE1 inh	RECQ1 inh-1	TDP1 block	RECQ1 inh conf	RECQ1 inh-2	others
O=C1c2cc(O)cc(O)c2OC[C@@H]1c1ccc(O)c(O)c1	i	nt	nt	?	i	i	nt	nt
COc1ccc(C2c3c(ncn(Cc4ccccc4)c3=N)Oc3ccc4ccccc4c32)cc1OC (configuration not stated)	nt	nt	nt	nt	nt	i	nt	nt
COc1ccc(-c2nc3ccc(NC(C)=O)cc3c(=O)n2Cc2cccc(Cl)c2)cc1COc1ccc(NC(C)=O)cc1	nt	nt	nt	nt	nt	i	nt	nt
COC(=O)CCC(=O)OC1(C)C(=O)C2=CN(Cc3ccc(OC)cc3)C(c3ccc(OC)cc3)=CC2=C(Br)C1=O (configuration not stated)	i[12.4 µM]	i	i	i[12.4 µM]	i[11.5 µM]	i[12.3 µM]	nt	nt
O=C(NCc1ccco1)C(=O)NCC1OCCN1S(=O)(=O)c1cc(F)ccc1F (configuration not stated)	i	i	i	?	18µM	i	i	nt	RECQ1 ADP FP=i
O=C1/C(=C\c2ccc(O)c(O)c2)Oc2cc(O)ccc21	i	nt	nt	?	20µM	i	nt	56.2µM
C=CCC1(CC=C)CCCN1Cc1nc(COc2ccccc2)no1	i	i	i	i	39.8µM	i	nt	i
CCC(C)NC(=O)c1ccc2nc(-c3cccs3)c(-c3cccs3)nc2c1 (configuration not stated)	nt	nt	nt	nt	nt	i	nt	nt
COc1ccccc1Nc1nc(-c2sc(N)nc2C)cs1	i	i	i	i	nt	nt	nt	nt
CC1=C(C(=O)O)N2C(=O)[C@@H](NC(=O)[C@H](N)C3=CCC=CC3)[C@H]2SC1	nt	nt	i	nt	nt	nt	nt	nt
O=C1N/C(=C/c2cccn2-c2ccccc2)C(=O)N1Cc1ccccc1F	i	i	i	i	i	i	nt	nt
COc1ccc2[nH]c(S(=O)Cc3ncc(C)c(OC)c3C)nc2n1 (configuration not stated)	i	nt	i	nt	nt	nt	nt	nt
C[N+]12CCCC[C@@H]1CCC(=C(c1cccs1)c1cccs1)C2 (some centres not stated)	i	nt	i	nt	nt	nt	nt	nt
